Screening results from PubChem BioAssay.
12-LOX inh = blocks human arachidonate 12S-lipoxygenase; actives 1.1% (n = 580,000); Potency, µM (titrated, usually from 108 µM), without a hit: top-dose activity change, negative = inhibition, actives largely listed as inhibitors; purified 12hLO, xylenol orange hydroperoxide absorbance; P18054
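Purified human 12hLO at 150 nM in 25 mM Hepes, 0.01% Triton X-100, pH 7.0, preincubated 15 min at room temperature with compound. Reaction started with 40 uM arachidonic acid, 30 min at room temperature. Hydroperoxide measured by Fe-xylenol orange, 573/405 nm absorbance ratio.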
PLK1 PBD block = blocks phosphopeptide binding to human PLK1 polo-box domain | actives 2.8% (n = 360,000) | Plk1 PBD binding of FITC phosphopeptide, fluorescence polarization | AID 720504 | Potency, µM, inactives show max response, negative = inhibition, usual class: inhibitors; note: series mostly up to about 57 µM; nearly all actives have a fitted effect of over 65% in size
Sfp inh = Sfp phosphopantetheinyl transferase inhibition; actives 3.5% (n = 310,000); Biochemical Sfp PPTase activity, qHTS; AID 1490; Q9F4F7; Potency, µM, for the others: largest response in the series, negative = inhibition, actives largely listed as inhibitors;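 note: the enzyme is Sfp with the accession as filed and its product quenches rhodamine fluorescence; 0% = enzyme reaction without inhibitor and -100% = no enzyme wells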
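Fluorescence-quenching assay with 15 nM Sfp, 5 uM rhodamine-CoA and 12.5 uM BHQ-2-labelled ybbR peptide in pH 7.6 Hepes/MgCl2 buffer. Enzyme was pre-incubated with compound for 15 min at room temperature. Rate was taken from the 30-min fluorescence change (525/598 nm).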
VDR inh = vitamin D3 receptor (human) inhibition. P11473. VDR-SRC2-3 peptide fluorescence polarization, 2 h. Potency, µM, inactives show max response, negative = inhibition, usual class: inhibitors. actives 0.93% (n = 400,000). AID 504847
Target sequence (P11473 whole entry, looked up): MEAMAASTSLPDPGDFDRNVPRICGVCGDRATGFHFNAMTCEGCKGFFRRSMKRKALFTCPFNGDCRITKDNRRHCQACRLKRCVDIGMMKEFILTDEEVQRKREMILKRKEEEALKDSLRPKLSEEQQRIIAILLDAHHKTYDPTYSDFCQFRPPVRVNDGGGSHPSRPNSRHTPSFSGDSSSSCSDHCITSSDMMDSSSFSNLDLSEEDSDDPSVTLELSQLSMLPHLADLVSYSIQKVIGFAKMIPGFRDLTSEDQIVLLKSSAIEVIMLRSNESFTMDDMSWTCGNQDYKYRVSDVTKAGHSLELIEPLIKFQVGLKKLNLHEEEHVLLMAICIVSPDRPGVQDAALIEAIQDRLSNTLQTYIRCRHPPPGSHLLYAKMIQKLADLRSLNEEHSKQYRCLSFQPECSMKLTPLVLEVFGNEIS
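After 23 nl compound addition and a short centrifugation, plates sat for 2 hours at ambient temperature; polarization of fluorescence then indicated loss of VDR binding to peptide SRC2-3.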
An asterisk follows results filed as active; u = inconclusive; x = not tested or not shown; [ ] = another dose, or the depositor's remark. Hits are enriched below; roughly 4.2% of the tested compounds scored in any of these assays. Calls come from the whole dose curve; as a rule, active = well fitted curve in the direction sought with a large enough effect; inconclusive = small, poorly fitted or top-dose-only effect, or another doubt; inactive = no such curve, though single readings can be large; an effect the other way counts as inactive or inconclusive. Unless noted, % is set by controls: 0 for no effect and ±100 for the full control effect; potency is the fitted concentration of half-maximal effect.

SMILES	12-LOX inh	PLK1 PBD block	Sfp inh	VDR inh
O=C1CCCCCN1C1CCN(Cc2ccncc2)CC1	18%[176 µM]	x	x	x
Cn1c2ccccc2c2c(C(=O)NCCCN3CCCC3=O)cn(C3CCCCC3)c(=O)c21	-13%	-1%	-4%	1%
O=C(CCc1nnc(Cc2cccc(C(F)(F)F)c2)o1)NCCc1ccccc1F	0%	-8%	27%	-17%
O=S(=O)(c1ccc(-c2cc(C(F)(F)F)on2)s1)N1CCN(c2ccccc2F)CC1	u	x	x	7%
CCC1(C)Cc2c(C#N)c(N)n(N)c(=S)c2CO1 (stereo not given)	0%	27µM*	-16%	-20%
C=COCCNC(=S)Nc1cccc(Cl)c1	6%	-1%	18%	-15%
COc1ccc(C2(CNC(=O)c3cccc([N+](=O)[O-])c3)CCCCC2)cc1OC	-12%	-1%	2%	-1%
S=C(c1ccc(-c2cc(Cl)ccc2Cl)o1)N1CCCCC1	-28%	-1%	16µM*	-17%
COc1ccc(NC(=O)Cn2nnc(C(=O)NCc3ccc4c(c3)OCO4)c2N)c(OC)c1	-27%	21µM*	-14%	-29%
O=C1NN(c2ccccc2)C(=O)C1=Cc1ccccc1O	u	27µM*	x	x
COc1ccccc1NC(=S)NCCc1c[nH]c2ccccc12	u	3.4µM*	-2%	-17%
Cc1cc(C(=O)CSc2nc3cc([N+](=O)[O-])ccc3o2)c(C)n1C	-7%	x	x	x
CCOC(=O)Cn1nnnc1CN(Cc1cccs1)Cc1cc2cc(C)cc(C)c2[nH]c1=O	0%	-4%	16µM*	9%
COC(=O)c1nc2nc(C)cc(=O)n2[nH]1	u	-3%	-1%	11%
CC(C)(C)N(Cc1ccc2c(c1)OCO2)C(=O)/C=C\S(=O)c1ccccc1 (stereo not given)	-19%	u	x	71µM*
O=C(NCc1ccccn1)/C(=C/c1ccco1)NC(=O)c1ccccc1	4%	-6%	79µM*	1%
O=C(C[n+]1ccccc1)Nc1ccccc1	0%	-4%	x	0%
O=c1[nH]c(/C=C\c2cccnc2)c([N+](=O)[O-])c(=O)[nH]1	u	27µM*	-24%	-11%
O=C(c1ccc(-c2ccc([N+](=O)[O-])cc2)o1)N1CCCCCCC1	u	24µM*	x	35µM*
CCCCOc1ccc(-c2nnc(-c3ccncc3)o2)cc1	-24%	1%	-5%	-14%
Cc1ccc(-n2c(SCC(=O)NCC3CCCO3)nnc2-c2ccoc2C)cc1 (stereo not given)	62%[57.4 µM]	-19%	16%	7%
CN(CC(=O)Nc1cccc(F)c1)C(=O)CSc1ccccc1F	u	24µM*	1%	0%
CCN(CC)CCNC(=O)c1ccc(NC(=O)c2cn(-c3ccc(F)cc3)nc2-c2cccc(OC)c2)cc1	u	4%	50µM*	-1%
CC(C)Cc1nnc(NC(=O)C2CC(=O)N(c3n[nH]c4cccc(F)c34)C2)s1 (stereo not given)	38%	x	x	x
COc1ccc(NC(=O)Cc2ccc(C)cc2)cc1S(=O)(=O)N1CCCCC1	182%	1%	x	18%
SMILES	12-LOX inh	PLK1 PBD block	Sfp inh	VDR inh
Nc1nc(-c2ccc(-n3nncc3-c3ccco3)cc2)cs1	x	-25%	-3%	-18%
O=C(c1ccc2nc(Cc3ccccc3F)oc2c1)N1CC[C@H](O)C1	-12%	24µM*	13%	u
CC(C)(C)C(=O)OCC(=O)C1CCC2C3CCC4=CC(=O)CCC4(C)C3CCC12C (stereo not given)	x	x	8%	-5%
COc1ccccc1CNC(=O)C(C)n1nc(C)n2c(cc3occc32)c1=O (stereo not given)	-1%	27µM*	31%	u
Nc1ccc2oc(Cc3ccc(Cl)cc3)nc2c1	3%	x	x	79µM*
Cn1c(=O)c2c(ncn2Cc2ccccc2)n(C)c1=O	-1%	27µM*	18%	-25%
COc1ccc(/C=C2\Oc3cc(OS(=O)(=O)c4ccccc4)ccc3C2=O)c(OC)c1	8%	x	x	x
Cc1cccc(C)c1NC(=O)Nc1cccs1	u	-12%	56µM*	15%
CCCCC[C@@H](/C=C/C1C(=O)C=C[C@H]1C/C=C\CCCC(=O)O)OC(C)=O (stereo not given in full)	-39%	u	x	79µM*
C=CCNC(=S)NNc1nc(Nc2ccccc2)nc(N2CCCCC2)n1	u	-13%	25%	1%
COc1ccc(CNC(=O)c2ccc3c(c2)NC(=O)C(C)S3)cc1 (stereo not given)	u	13µM*	22µM*	u
O=C(CSc1nc2ccccc2n1Cc1c(F)cccc1Cl)N1CCN(c2ccc(F)cc2)CC1	-8%	x	x	-8%
O=C(C(=O)N1CCC(CNS(=O)(=O)c2ccc(C(F)(F)F)cc2)CC1)c1cc2ccccc2o1	-10%	x	x	x
O=C1OC(c2ccccc2)=C/C1=C/c1cccs1	u	2%	50µM*	2%
COc1cc(O)c2c(c1)O[C@H](c1ccccc1)CC2=O	x	x	1%	-14%
O=c1cc(CO)oc(CN2CCN(c3cccc(C(F)(F)F)c3)CC2)c1O	1.4µM*	1%	-16%	4%
Cc1cc(NC(=O)CN2C(=O)CCSc3ccccc32)no1	-2%	9%	8%	0%
CN(C)S(=O)(=O)c1ccc2nnn(O)c2c1	-16%	11µM*	-5%	79µM*
C#CCOCCOCCOCCNc1nc(N2CCN(C(=O)[C@H](Cc3ccc(O)cc3)n3cc([C@@H](N)C(C)CC)nn3)CC2)nc(N2CCN(C(=O)[C@H](Cc3cc4ccccc4[nH]3)n3cc([C@@H](N)C(C)CC)nn3)CC2)n1 (stereo not given in full)	x	-11%	-29%	-3%
Cc1c(F)cccc1NC(=O)Nc1cccc(-c2nnc3n2CCCC3)c1	40%	x	x	x
CC(=O)Nc1nc(N2C(=O)c3ccccc3C2=O)n(-c2ccccc2)n1	0%	-11%	8.9µM*	-10%
C=C1C(=O)[C@]23C[C@H]1CCC2[C@@]1(C)C(C[C@@H]3O)[C@](C)(C(=O)OC)CC[C@@H]1OC(C)=O (stereo not given in full)	-4%	11µM*	x	x
O=C(Nc1ccc2c(c1)OCO2)c1csc(COCCO)n1	x	-6%	x	x
C(CCCN1CCCCC1)CCN1CCCCC1	59%	-3%	x	5%
